# From PubChem BioAssay
# Sm TGR block: qHTS Assay for the Inhibitors of Schistosoma Mansoni Peroxiredoxins | Schistosoma mansoni thioredoxin glutathione reductase (TGR), Q962Y6 | purified TGR, DTNB reduction, TNB absorbance 405 nm | Potency, µM (highest dose often 114 µM), for the others: at the top dose activity change, negative = inhibition, hits mostly inhibitors | actives 3% (n = 360,000); note: potency is the fitted concentration of half-maximal effect; % is set by controls: 0 for no effect and ±100 for the full control effect; nearly all actives have a fitted effect of over 60% in size
#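 TGR 20 nM + NADPH 100 uM (dispensed conc.), cpd preinc 15 min RT; start with NADPH (500 uM addition) then DTNB (15 mM addition). Kinetic TNB absorbance, 405 nm filter. Four-parameter Hill fit across titration.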
# Shiga toxin inh: A qHTS for Small Molecule Inhibitors of Shiga Toxin | actives 9.2% (n = 290,000) | inhibition, % at 38.7 µM | Vero cells, Shiga toxin protein synthesis inhibition reporter | AID 2315, 2010; in the data active = inhibition mostly above about 28%, no sharp cut-off; inactive = mostly below about 43%; note: 0% is about no effect
# LmPK inhibitor: qHTS Assay for Inhibitors of Leishmania Mexicana Pyruvate Kinase (LmPK). actives 0.37% (n = 290,000). Q27686. Potency, µM (doses to about 57.5 µM), for the others: at the highest dose activity change, negative = inhibition, most hits filed as inhibitors. AID 1721, 2009. purified LmPK, Kinase-Glo ATP luminescence, 1 h; note: potency is the fitted concentration of half-maximal effect; % is set by controls: 0 for no effect and ±100 for the full control effect
# Target sequence (Q27686 whole entry, looked up): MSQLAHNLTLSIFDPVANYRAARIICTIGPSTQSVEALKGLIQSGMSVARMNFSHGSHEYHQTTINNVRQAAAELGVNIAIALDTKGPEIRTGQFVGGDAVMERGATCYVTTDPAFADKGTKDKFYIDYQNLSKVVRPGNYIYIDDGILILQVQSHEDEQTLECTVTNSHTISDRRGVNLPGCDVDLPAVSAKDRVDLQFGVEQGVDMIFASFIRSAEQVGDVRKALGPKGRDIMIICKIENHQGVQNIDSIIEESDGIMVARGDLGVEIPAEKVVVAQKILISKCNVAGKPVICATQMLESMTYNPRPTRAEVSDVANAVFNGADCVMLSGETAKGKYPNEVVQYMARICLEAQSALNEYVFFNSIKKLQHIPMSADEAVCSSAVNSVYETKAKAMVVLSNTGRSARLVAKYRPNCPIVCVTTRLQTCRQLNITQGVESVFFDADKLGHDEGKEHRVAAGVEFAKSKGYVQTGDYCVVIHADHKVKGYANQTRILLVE
#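 In 50 mM imidazole pH 7.2 with 7 mM MgCl2, LmPK (0.1 nM) turned over PEP (0.5 mM) and ADP (0.1 mM) for 1 h at room temperature. Luciferase read-out of ATP.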
# Tb PYK inh: qHTS of Trypanosoma Brucei Inhibitors; TbPYK enzyme, Kinase-Glo Plus ATP luminescence, 45 min; Potency, µM (top dose mostly 76.8 µM), inactives show at the highest dose activity, negative = inhibition, hits mostly inhibitors; pyruvate kinase (Trypanosoma brucei), Q57TT1; AID 624173, 2012; actives 0.12% (n = 410,000); note: potency is the fitted concentration of half-maximal effect; % is set by controls: 0 for no effect and ±100 for the full control effect; nearly all actives have a fitted effect of over 50% in size
#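 T. brucei PYK with substrate was exposed to pin-transferred compounds across a concentration series, then started with 130 uM ADP (final). After 45 min at room temperature, Kinase-Glo Plus luminescence was read, normalized and curve-fitted.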
# CHX counter: Cycloheximide Counterscreen for Small Molecule Inhibitors of Shiga Toxin. AID 2314, 2010. actives 12% (n = 300,000). cell reporter, cycloheximide protein synthesis inhibition counterscreen. max response, %; in the data active = max response mostly above about 13%, no sharp cut-off; inactive = mostly below about 14%; note: read at 38.3 µM for the half of the compounds with a filed dose; 0% is about no effect
# Giardia FBPA inh-1: qHTS Assay for Inhibitors of Fructose-1,6-bisphosphate Aldolase from Giardia Lamblia; A8B2U2; purified Giardia FBPA; Potency, µM (doses to about 59.6 µM), inactives show top-dose activity, negative = inhibition, actives largely listed as inhibitors; AID 2451, 2010; actives 0.71% (n = 290,000); note: potency is the fitted concentration of half-maximal effect; % is set by controls: 0 for no effect and ±100 for the full control effect; nearly all actives have a fitted effect of over 55% in size
# Target sequence (A8B2U2 whole entry, looked up): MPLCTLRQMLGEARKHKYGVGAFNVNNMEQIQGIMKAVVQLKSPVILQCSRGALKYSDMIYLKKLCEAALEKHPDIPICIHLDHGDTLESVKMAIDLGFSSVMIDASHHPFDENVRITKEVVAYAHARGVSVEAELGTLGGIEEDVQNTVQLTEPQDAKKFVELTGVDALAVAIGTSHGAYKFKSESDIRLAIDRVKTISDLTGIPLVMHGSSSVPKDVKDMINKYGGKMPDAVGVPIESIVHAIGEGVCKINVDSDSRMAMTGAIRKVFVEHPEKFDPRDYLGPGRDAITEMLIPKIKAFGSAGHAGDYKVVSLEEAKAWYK
#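 Giardia FBPA (40 nM reagent) was preincubated 10 min at RT with compound (up to 57.5 uM final), then substrate plus GAPDH/TPI/NAD/arsenate coupling system with diaphorase/resazurin was added; resorufin fluorescence (525/598 nm) was read after 20 min.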
# Giardia growth: qHTS Assay for Inhibitors of Fructose-1,6-bisphosphate Aldolase from Giardia Lamblia: Giardia lamblia growth inhibition | AID 2785, 2010 | shares compounds with Giardia FBPA inh-1 | actives 5% (n = 1,500) | Giardia lamblia trophozoite growth inhibition | Potency, µM (top dose mostly 57.5 µM), for the others: at the top dose activity change, negative = inhibition, hits mostly inhibitors;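 note: potency is the fitted concentration of half-maximal effect; trophozoites exposed to compound for 48 h at 37 °C; % is set by controls: 0 for no effect and ±100 for the full control effect; nearly all actives have a fitted effect of over 70% in size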
# Mammalian tox: qHTS Assay for Inhibitors of Fructose-1,6-bisphosphate Aldolase from Giardia Lamblia: Mammalian cellular toxicity; shares compounds with Giardia FBPA inh-1; mammalian cell viability counter-screen, qHTS; Potency, µM (highest dose often 57.5 µM), without a hit: at the highest dose viability change, negative = toxicity, most hits filed as inhibitors; actives 4% (n = 1,500);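 note: Chinese hamster ovary cells used as mammalian cytotoxicity surrogate; viability measured as cellular ATP by luminescence; potency is the fitted concentration of half-maximal effect; compound exposure lasted 48 h before reading; % is set by controls: 0 for no effect and ±100 for the full control effect; nearly all actives have a fitted effect of over 60% in size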
# Giardia FBPA inh-2: qHTS Assay for Inhibitors of Fructose-1,6-bisphosphate Aldolase from Giardia Lamblia: Primary screen confirmation. shares compounds with Giardia FBPA inh-1. purified Giardia aldolase enzyme activity, qHTS. Potency, µM (doses to about 57.5 µM), for inactives: at the top dose activity change, negative = inhibition, usual class: inhibitors. actives 5% (n = 1,500). AID 2787, 2010; note: potency is the fitted concentration of half-maximal effect; % is set by controls: 0 for no effect and ±100 for the full control effect; nearly all actives have a fitted effect of over 45% in size
# Rabbit FBPA inh: qHTS Assay for Inhibitors of Fructose-1,6-bisphosphate Aldolase from Giardia Lamblia: Rabbit FBPA Selectivity. shares compounds with Giardia FBPA inh-1. Rabbit muscle FBPA enzyme inhibition, selectivity counter-screen. Potency, µM (titrated, usually from 57.5 µM), for inactives: at the top dose activity, negative = inhibition, usual class: inhibitors. actives 4% (n = 1,500); note: potency is the fitted concentration of half-maximal effect; % is set by controls: 0 for no effect and ±100 for the full control effect; nearly all actives have a fitted effect of over 60% in size
# GAPDH counter: qHTS Assay for Inhibitors of Fructose-1,6-bisphosphate Aldolase from Giardia Lamblia: Coupling assay counterscreen confirmation; actives 6% (n = 1,500); Potency, µM (doses to about 57.5 µM), inactives show at the top dose activity change, negative = inhibition, actives largely listed as inhibitors; shares compounds with Giardia FBPA inh-1; AID 2795, 2010; GAPDH coupling enzyme counterscreen, biochemical, qHTS; note: potency is the fitted concentration of half-maximal effect; % is set by controls: 0 for no effect and ±100 for the full control effect; nearly all actives have a fitted effect of over 55% in size
# * hit, by the source's call; ? = inconclusive; · = no result shown; [ ] = dose if it differs, or a comment. Shown is part of a subset that was picked to be rich in hits. Unless noted, calls come from the whole dose curve; as a rule, active = well fitted curve in the direction sought with a large enough effect; inconclusive = small, poorly fitted or top-dose-only effect, or another doubt; inactive = no such curve, though single readings can be large; an effect the other way counts as inactive or inconclusive.
SMILES,Sm TGR block,Shiga toxin inh,LmPK inhibitor,Tb PYK inh,CHX counter,Giardia FBPA inh-1,Giardia growth,Mammalian tox,Giardia FBPA inh-2,Rabbit FBPA inh,GAPDH counter
COc1ccc(N=NC2C(=O)N(c3ccccc3)N=C2C)cc1 (stereo not drawn),4%,12,0%,4%,13,28µM*,7%,-9%,2%,-1%,-1%
CCOC(=O)C1=C(C)NC2=C(C(=O)c3ccccc32)C1c1ccc(O)cc1 (stereo not drawn),11%,-2,-3%,3%,-2,-8%,·,·,·,·,·
CN1C(=O)C(Cc2ccccc2)C(=O)N(C)C1=O,·,·,·,4%,·,·,·,·,·,·,·
CN1CCN(C(c2cccnc2)c2ccc3cccnc3c2O)CC1 (stereo not drawn),0.25µM*,6,33%,137%,6,?,-14%[38.3 µM],-11%,?,-30%,-8%
CS(=O)(=O)c1ccc2nc(NC(=O)CN3CCOCC3)sc2c1,0%,·,4%,0%,-1,4.5µM*,?,-4%,2%,6%,3%
COc1cccc(C(=O)NC(=S)Nc2nnn(C)n2)c1,?,21,-6%,-15%,18,1.6µM*,-18%[38.3 µM],-1%,-2%,5%,7%
CCCN1CCN(CC(=O)Nc2nncs2)CC1,5%,-4,2%,-1%,-2,4.5µM*,9%,-8%,7%,9%,14%
CCCn1nnc(NC(=S)NC(=O)C(C)(C)C)n1,-24%,20,-5%,-11%,12,5.6µM*,-4%[38.3 µM],-7%,-1%,-4%,-5%
COc1ccc(OCC(=O)N2CCN(C(=O)c3ccc(F)cc3)CC2)cc1,5%,12,-2%,3%,-1,4%,·,·,·,·,·
Cc1ccc(C(=O)N/N=C\c2ccc([N+](=O)[O-])o2)cn1,?,13,3%,-3%,5,11µM*,3.2µM*,-19%,-7%,-3%,1%
O=C(N/N=C/c1ccccn1)c1cc([N+](=O)[O-])cc([N+](=O)[O-])c1,-3%,-5,0%,-11%,8,10µM*,25µM*,?,1%,-8%,-6%
CCn1cc(C(=O)N2CCN(c3ccccc3)CC2)c(=O)c2cc(S(=O)(=O)N3CCC(C)CC3)ccc21,-14%,·,·,-4%,·,·,·,·,·,·,·
CCN(CC(=O)Nc1c(F)cccc1F)C(=O)c1cccn1C,·,·,·,-7%,·,·,·,·,·,·,·
COc1ccc(C(OCCN2CCC[C@H](C(=O)O)C2)(c2ccc(OC)cc2)c2ccc(OC)cc2)cc1,·,3,·,·,-6,1%,·,·,·,·,·
CCOC(=O)Cc1csc(NC(=S)NC(=O)c2cc(OC)c(OC)c(OC)c2)n1,-10%,-6,3%,0%,-4,20µM*,-27%,-7%,-11%,-3%,2%
CCOC(=O)CCc1c(C)nc(-n2[nH]c(C)c(CCO)c2=O)[nH]c1=O,16µM*,-3,1%,0%,5,14µM*,5%[10.4 µM],0%,-4%,5%,-1%
COc1ccc(CNC(=O)c2cc(-c3cccs3)nc3ccccc23)c(OC)c1,0%,·,·,3%,·,·,·,·,·,·,·
CCOc1ccccc1-c1nc(C(N)=O)c2c(n1)n(-c1ccc3c(c1)OCO3)c(=O)n2C,9%,·,·,-5%,·,·,·,·,·,·,·
O=C(O)CNC(=O)CC1S/C(=N/N=C2\CSC(=O)N2)NC1=O (stereo not drawn),1%,-9,27%,-2%,-4,5.6µM*,13%[38.3 µM],4%,-10%,8%,-8%
O=C(Cn1cc([N+](=O)[O-])nc1[N+](=O)[O-])N1CCN(c2ccccc2)CC1,?,-6,6%,4%,8,?,·,·,·,·,·
O=[N+]([O-])c1cc(CN2CCN(c3cccc(C(F)(F)F)c3)CC2)c2cccnc2c1O,-27%,-12,2%[11.5 µM],-6%,-7,16µM*,-17%,-28%,-10%,-19%,-21%
O=C(O)c1cc(-c2ccccn2)n[nH]1,1%,-1,-2%,·,-3,6.3µM*,-9%,-4%,10%,6%,12%
COc1cccc(-c2cc(=O)c3ccc(OC)cc3o2)c1,·,·,·,·,·,4%,·,·,·,·,·
O=C(O)CSc1ncnc2nc[nH]c12,-15%,-17,-5%,-10%,-7,0%,·,·,·,·,·
Cc1ccc(NC(=O)CN(C)C(=O)COc2cccc3cccnc23)cc1,-23%,-8,0%,-3%,3,11µM*,-37%,6%,13µM*,?,?
O=C(O)CSc1nnc(NC(=O)CN2CCOCC2)s1,6%,-8,-1%,1%,1,5µM*,-5%,0%,3%,11%,11%
COC(=O)n1c(=O)oc2ccccc21,-4%,6,-5%,-1%,-3,-1%,·,·,·,·,·
S=c1nc[nH]c2c1ncn2C1CCCO1 (stereo not drawn),3%,-18,4%,-23%,-5,2.5µM*,17%[38.3 µM],32µM*,-4%,-5%,-5%
COc1ccc(/C=N\N2CCN(Cc3ccccc3Cl)CC2)cc1,18%,-5,-6%,14%,-3,16µM*,-12%[10.4 µM],-11%,-1%,6%,6%
